According to PubChem BioAssay:
Activity calls are given as the source filed them.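 The calls were made as follows: active = mean inhibition above 46.68%, the untreated control wells mean plus 3 SD; inactive = the rest.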

Molecular target: Nuclear receptor coactivator 1 (Homo sapiens) (UniProt Q15788)
Assay: SRC1 coactivator transcriptional activity inhibitors, confirmation, cell-based, luminescence, quadruplicate (AID 588820);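 also: 0% = DMSO wells and 100% = gossypol 36 µM treated wells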
Settings: HEK293 GAL4-SRC1 luciferase reporter, at 3.6 µM, hits give high values

Chain of Nuclear receptor coactivator 1 (Homo sapiens) (Q15788 whole entry, looked up): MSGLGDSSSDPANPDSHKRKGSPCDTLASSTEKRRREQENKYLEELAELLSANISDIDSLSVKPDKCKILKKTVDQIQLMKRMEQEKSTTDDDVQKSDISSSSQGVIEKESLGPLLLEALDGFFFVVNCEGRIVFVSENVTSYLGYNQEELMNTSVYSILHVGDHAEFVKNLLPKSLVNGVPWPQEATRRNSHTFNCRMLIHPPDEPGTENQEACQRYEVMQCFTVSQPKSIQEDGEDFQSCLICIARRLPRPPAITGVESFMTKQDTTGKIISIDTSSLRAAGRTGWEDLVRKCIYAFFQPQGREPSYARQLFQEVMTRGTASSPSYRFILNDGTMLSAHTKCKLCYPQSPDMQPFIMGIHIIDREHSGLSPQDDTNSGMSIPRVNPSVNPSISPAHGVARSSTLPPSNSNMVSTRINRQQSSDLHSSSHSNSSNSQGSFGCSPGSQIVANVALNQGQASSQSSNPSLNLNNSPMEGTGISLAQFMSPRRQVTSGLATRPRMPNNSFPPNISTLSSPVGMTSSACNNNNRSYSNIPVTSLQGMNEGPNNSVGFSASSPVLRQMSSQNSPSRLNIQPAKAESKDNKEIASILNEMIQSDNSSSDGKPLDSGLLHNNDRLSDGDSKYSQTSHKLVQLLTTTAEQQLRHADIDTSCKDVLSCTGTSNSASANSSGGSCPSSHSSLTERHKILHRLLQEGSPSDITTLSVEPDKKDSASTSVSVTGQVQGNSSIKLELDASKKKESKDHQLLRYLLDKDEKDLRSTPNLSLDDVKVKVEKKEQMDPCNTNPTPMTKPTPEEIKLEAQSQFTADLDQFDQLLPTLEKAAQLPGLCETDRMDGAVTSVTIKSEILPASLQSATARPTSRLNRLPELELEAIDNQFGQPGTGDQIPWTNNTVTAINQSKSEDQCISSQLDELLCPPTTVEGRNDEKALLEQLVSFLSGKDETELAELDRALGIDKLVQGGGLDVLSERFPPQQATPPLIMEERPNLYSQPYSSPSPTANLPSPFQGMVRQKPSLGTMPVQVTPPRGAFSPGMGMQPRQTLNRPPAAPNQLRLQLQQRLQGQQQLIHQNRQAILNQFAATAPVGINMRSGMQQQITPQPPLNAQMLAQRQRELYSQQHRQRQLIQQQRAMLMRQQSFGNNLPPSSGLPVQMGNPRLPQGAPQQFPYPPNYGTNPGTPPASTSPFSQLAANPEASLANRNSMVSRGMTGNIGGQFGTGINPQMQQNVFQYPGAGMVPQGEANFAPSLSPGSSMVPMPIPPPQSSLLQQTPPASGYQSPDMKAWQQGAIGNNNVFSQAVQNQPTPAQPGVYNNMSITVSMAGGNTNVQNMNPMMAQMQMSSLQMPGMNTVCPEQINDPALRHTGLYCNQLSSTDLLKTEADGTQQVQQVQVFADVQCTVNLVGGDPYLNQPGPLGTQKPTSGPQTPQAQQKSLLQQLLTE

inhibition, active:
CC1CCN(Cc2c(C(=O)N/N=C/c3ccccc3O)nnn2-c2nonc2N)CC1 64.4%
Cn1c(=O)c2c(nc(Oc3ccc4ccccc4c3)n2C)n(C)c1=O 53.3%
CCOc1ccc(-n2c(C)c(C(C)=O)c3cc(OC(C)=O)ccc32)cc1 65.8%
O=[N+]([O-])c1ccc(O)c(/C=N/Nc2ccccn2)c1 60.6%
Nc1nc(=O)n(C2CC(O)C(CO)O2)cc1F (stereo not given) 57.2%
CN(c1ncnc(N)c1[N+](=O)[O-])C1CCS(=O)(=O)C1 (stereo not given) 52.7%
c1cncc(CNc2ncnc3ccc(-c4ccoc4)cc23)c1 66%

inhibition, inactive:
O=C(/C(=C/c1ccc(Cl)cc1)c1nc2ccccc2[nH]1)c1cccs1 22.4%
Cc1ccc(S(=O)(=O)N2[C@@H](c3ccc(C(C)(C)C)cc3)C(C(=O)O)=CC[C@H]2c2ccc(Cl)cc2)cc1 28.7%
O=C(Nc1nc(-c2ccc3ccccc3c2)cs1)C1CCN(S(=O)(=O)c2cccs2)CC1 -6.77%
Fc1ccc(NC(=S)NNc2ncc(C(F)(F)F)cc2Cl)c(F)c1 15.9%
Nc1nc(CCl)nc(Nc2cccc3ccccc23)n1 16.1%
Cc1cc(C)nc(SCC(=O)Nc2ccnc3ccccc23)n1 -7.31%
COc1ccc(-c2cn[nH]c2N)c(OC)c1 43.9%
O=c1[nH]c(=O)n(C2OC(CO)C(O)C2O)cc1F (stereo not given) 26.9%
CCOC(=O)c1c(C)n(C)c2ccc(OC)c(NC(=O)c3cccs3)c12 41.6%
CCOc1cc(C(N)=O)cc(Br)c1OC 29.3%
CC(C)c1ccc(-c2nnn(CCC(=O)O)n2)cc1 41.3%
Cn1c(=O)c2c(nc(NCc3ccco3)n2C/C=C/c2ccccc2)n(C)c1=O 18.6%
CC(=O)N1c2ccc(S(=O)(=O)NCC3CCC(C(=O)Nc4cccc(C)n4)CC3)cc2CC1C (stereo not given) -11.2%
Cc1ccc(S(=O)(=O)N2CCN(S(C)(=O)=O)CC2)cc1 -0.28%
CC12CCC(C(=O)N/N=C/c3ccc(O)cc3O)(OC1=O)C2(C)C (stereo not given) 11.4%
Cc1cc(C)c2nc3nc(C)c(C)cc3c(N)c2c1 5.02%
O=C(CCc1ccccc1)NC(c1cccs1)c1cc(Cl)c2cccnc2c1O (stereo not given) 45%
Cc1cccc[n+]1CC(=O)/C=C1\N(C)c2ccccc2C1(C)C -9.04%
OC1c2cc(Br)ccc2N=C2CCCN21 (stereo not given) 37%
Cc1ccc(-c2n[nH]c(=S)n2/N=C/c2ccncc2)cc1 37.6%
CCSCCc1nnc(NC(=O)Nc2cccc(C(F)(F)F)c2)s1 45.9%
C(C#CCCCCCCCCC[n+]1ccccc1)#CCCCCCCCCC[n+]1ccccc1 41.7%
CC1CCN(c2nc3ccc(C(=O)O)cc3s2)CC1 -48.3%
COc1ccc(-c2cn[nH]c2-c2ccc(OCc3ccc([N+](=O)[O-])cc3)cc2O)cc1 39.1%
CCN(CC)CCC(=O)Nc1cccc2c1C(=O)c1ccccc1C2=O 8.87%
Cc1cccc(CNc2ncnc3ccc(-c4ccoc4)cc23)c1 45.1%
O=C(/C=C/c1ccc(Cl)cc1)NC(=S)Nc1ccc(NC(=O)c2ccco2)cc1 45.1%
N=c1c2c(-c3ccccc3)c(-c3ccccc3)n(Cc3ccco3)c2ncn1CCCn1ccnc1 43.8%
CC(=O)N1CCN(c2ccc(Oc3ncnc4sccc34)cc2)CC1 27.3%
CN([C@@H](Cc1ccc(OS(=O)(=O)c2cccc3cnccc23)cc1)C(=O)N1CCN(c2ccccc2)CC1)S(=O)(=O)c1cccc2cnccc12 -4.42%
Fc1ccc(CSc2nnc(-c3ccncc3)o2)cc1 29.9%
CC(C)(C)C(=O)NC(=S)NNC(=O)c1sc2ccccc2c1Cl -1.3%
COc1ccc(N/N=C(\C#N)C(=N)SCc2ccccc2)cc1 35.7%
